Only some compounds are listed: those with a hit (about 1.1% of all), similar ones and a draw of the others.
RGS4 inhibitor: human RGS4 inhibition. 390,000 tested, 0.039% active. Transcreener GDP fluorescence polarization, RGS4-accelerated GTP hydrolysis. P49798. Potency, µM (titrated, usually from 114 µM), inactives show at the highest dose activity change, negative = inhibition, most hits filed as inhibitors. AID 504845; also: nearly all actives have a fitted effect of over 75% in size
Target sequence (P49798 whole entry, looked up): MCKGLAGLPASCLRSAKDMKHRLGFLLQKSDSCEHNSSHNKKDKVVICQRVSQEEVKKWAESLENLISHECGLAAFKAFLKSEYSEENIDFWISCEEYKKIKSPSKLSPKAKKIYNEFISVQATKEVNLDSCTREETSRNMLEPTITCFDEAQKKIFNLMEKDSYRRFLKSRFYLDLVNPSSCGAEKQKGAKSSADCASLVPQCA
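MLSMR compounds (23 nl, pin-transferred) preincubated 10 min at room temperature with a 500nM (2x) first reagent, then RGS4 at 900nM (2x) plus Transcreener GDP mix added; fluorescence polarization (620/688 nm) read before and after 90 min at 30 °C.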
rTrxR1 inhibitor: blocks rat thioredoxin reductase 1; O89049; recombinant rTrxR1, NADPH fluorescence consumption, selenite substrate; Potency, µM (top dose mostly 114 µM), for the others: at the highest dose activity change, negative = inhibition, usual class: inhibitors; 390,000 tested, 1% active; AID 588453; also: nearly all actives have a fitted effect of over 65% in size
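Rat TrxR1 (90 nM in the dispensed reagent) was pre-reduced with 400 uM NADPH for 5 min at room temperature, then incubated with compound for 15 min. After 400 uM selenite was added, NADPH fluorescence (Ex 340/Em 450 nm) was followed for 8 min.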
TrxR1 substrate: rat thioredoxin reductase 1 substrate activity. O89049. purified TrxR1 substrate turnover, NADPH consumption readout. Potency, µM (series often up to 114 µM), inactives show at the top dose activity change, negative = substrate turnover. 390,000 tested, 0.01% active. AID 588456; also: nearly all actives have a fitted effect of over 50% in size
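Rat TrxR1, dispensed at 90 nM, was prereduced with 400 uM NADPH (final) for 5 min at ~22 deg C, then incubated with compound 15 min before 400 uM selenite. A first-read NADPH fluorescence drop versus no-compound background flagged substrates.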
Eya2 phos inh: inhibitors of human Eya2 phosphatase activity | AID 488837 | recombinant Eya2, OMFP fluorescence dephosphorylation (OMFP is methylfluorescein phosphate) | 330,000 tested, 0.006% active | Potency, µM (series often up to 76.9 µM), for inactives: top-dose activity, negative = inhibition, usual class: inhibitors | O00167
Target sequence (O00167 whole entry, looked up): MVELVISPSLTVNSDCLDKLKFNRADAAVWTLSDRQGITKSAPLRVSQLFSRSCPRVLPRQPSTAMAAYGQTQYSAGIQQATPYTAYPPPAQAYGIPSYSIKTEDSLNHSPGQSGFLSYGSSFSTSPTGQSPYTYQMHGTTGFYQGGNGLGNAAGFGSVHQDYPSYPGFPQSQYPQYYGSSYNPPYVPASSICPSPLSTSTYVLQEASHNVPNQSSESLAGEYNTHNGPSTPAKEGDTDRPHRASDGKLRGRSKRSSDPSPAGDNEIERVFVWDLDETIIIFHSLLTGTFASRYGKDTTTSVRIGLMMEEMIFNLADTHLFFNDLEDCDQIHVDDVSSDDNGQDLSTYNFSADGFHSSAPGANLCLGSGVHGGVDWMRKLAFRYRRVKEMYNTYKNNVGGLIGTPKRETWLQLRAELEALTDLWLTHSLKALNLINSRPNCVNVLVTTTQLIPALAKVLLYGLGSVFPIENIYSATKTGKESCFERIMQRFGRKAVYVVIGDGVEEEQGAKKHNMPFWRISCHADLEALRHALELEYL
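Eya2 protein (added as 0.2 uM solution) was preincubated with compound for 10 min at ambient temperature in 50 mM HEPES pH 7.5, 50 mM NaCl, 5 uM MgCl2, 0.05% BSA, 1 mM DTT. OMFP (added at 50 uM) then reacted 10 min; fluorescence read at 485/525 nm.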
IDH1 R132H inh: human IDH1 R132H inhibition; O75874; IDH1-R132H enzyme, NADPH consumption, diaphorase/resazurin fluorescence; Potency, µM (highest dose often 76.6 µM), without a hit: at the highest dose activity change, negative = inhibition, most hits filed as inhibitors; 390,000 tested, 0.093% active; AID 602179; also: nearly all actives have a fitted effect of over 65% in size
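IDH1-R132H (0.5 ug/mL) preincubated 30 min with compound, then NADPH (0.016 mM) and alpha-KG (2 mM) added; 80 min at RT, pH 7.5. Remaining NADPH coupled via diaphorase/resazurin to fluorescence (540/590 nm); concentration-response curves normalized to no-enzyme control.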
* marks the source's active call; other numbers are inactive results; [ ] = remark or other dose. Calls follow the shape of the dose curve; as a rule, active = well fitted curve in the direction sought with a large enough effect; inconclusive = small, poorly fitted or top-dose-only effect, or another doubt; inactive = no such curve, though single readings can be large; an effect the other way counts as inactive or inconclusive. % is scaled to controls: 0 for no effect and ±100 for the full control effect; potency is read from the fitted curve at half-maximal effect.

COc1ccc(C)cc1NC(=O)c1ccc2c(SCC(=O)O)c3c(nc2c1)CCCC3 was read as RGS4 inhibitor 14.7%, rTrxR1 inhibitor -2.6%, TrxR1 substrate -3.7%, Eya2 phos inh -3.7% and IDH1 R132H inh 0.0%.
For O=C(NC(=S)NCCc1ccc(Cl)cc1)c1ccco1 the results were RGS4 inhibitor -22.8%[11.4 µM], rTrxR1 inhibitor -7.6%, TrxR1 substrate -4.0%, Eya2 phos inh 1.8% and IDH1 R132H inh -2.9%.
Screening O=C(N/N=C\C=C\c1ccco1)c1cncc(Br)c1 returned RGS4 inhibitor inconclusive, rTrxR1 inhibitor 50.1µM*, TrxR1 substrate -16.4%, Eya2 phos inh 16.7% and IDH1 R132H inh -7.5%.
Screening CC1=NN(c2ccccc2)C(=O)/C1=C\C=C1/N(C)c2ccccc2C1(C)C returned RGS4 inhibitor 7.6%, rTrxR1 inhibitor -8.2%, TrxR1 substrate -18.7%, Eya2 phos inh -18.4% and IDH1 R132H inh 6.0%.
CCOC(=O)c1cc(C)sc1/N=C/C1=C(O)CCCC1=O was read as RGS4 inhibitor inconclusive, rTrxR1 inhibitor 20µM*, TrxR1 substrate 3.0%, Eya2 phos inh 2.5% and IDH1 R132H inh 8.4%.
For Cc1nnc(NC(=O)c2nc(S(=O)(=O)Cc3ccccc3C)ncc2Cl)s1 the results were RGS4 inhibitor inconclusive, rTrxR1 inhibitor 50.1µM*, TrxR1 substrate 7.2%, Eya2 phos inh 4.4% and IDH1 R132H inh 0.3%.
Screening CCOC(=O)C(Cc1c(F)cccc1F)(NC(C)=O)C(=O)OCC returned RGS4 inhibitor -11.0%, rTrxR1 inhibitor 3.5%, TrxR1 substrate 0.9%, Eya2 phos inh -2.0% and IDH1 R132H inh 0.0%.
For COc1cc(OC)c(NC(=O)c2noc3c2CSc2ccccc2-3)cc1Cl the results were RGS4 inhibitor 22.3%, rTrxR1 inhibitor 7.08µM*, TrxR1 substrate -5.6% and IDH1 R132H inh 7.7%.
CSc1nnc(NC(=O)c2nc(S(=O)(=O)Cc3cccc(C)c3)ncc2Cl)s1 was read as RGS4 inhibitor -48.6%, rTrxR1 inhibitor inconclusive, TrxR1 substrate -3.9%, Eya2 phos inh 2.7% and IDH1 R132H inh -1.4%.
For CC(=O)Nc1ccc(C2Nc3ccccc3C(=O)N2C2CCCCC2)cc1 (stereo unspecified) the results were RGS4 inhibitor -13.0%, rTrxR1 inhibitor 5.5%, TrxR1 substrate 136.8%, Eya2 phos inh -3.5% and IDH1 R132H inh 3.7%.
CCOC(=O)N1CCN([N+]([O-])=NOc2cc(O/N=[N+](\[O-])N(CC)CC)c([N+](=O)[O-])cc2[N+](=O)[O-])CC1 was read as RGS4 inhibitor -12.0%, rTrxR1 inhibitor 12.6µM* and TrxR1 substrate -13.3%.
Screening Cc1ccc(NC(=O)c2cc(-c3ccc(C)o3)nc3ccccc23)cc1 returned RGS4 inhibitor inconclusive, rTrxR1 inhibitor 11.2µM*, TrxR1 substrate 10.7%, Eya2 phos inh 17.3% and IDH1 R132H inh 2.7%.
For CN1/C(=C\C=C2/C(=O)Oc3ccccc3C2=O)C(C)(C)c2ccccc21 the results were RGS4 inhibitor inconclusive, rTrxR1 inhibitor -2.6%, TrxR1 substrate -1.5%, Eya2 phos inh inconclusive and IDH1 R132H inh 36.9µM*.
For Clc1ccc2c(ccc[n+]2CCc2ccccc2)c1 the results were rTrxR1 inhibitor 18.4% and TrxR1 substrate 6.6%[0.0914 µM].
For Cc1ccc(C2C(=O)c3ccccc3C2=O)cc1 the results were RGS4 inhibitor 12.7%, rTrxR1 inhibitor 19.9%[57.1 µM], TrxR1 substrate 12.9%[57.1 µM], Eya2 phos inh -11.3% and IDH1 R132H inh 3.0%.
For CCc1ccc(-c2nc3c(=O)n(C)c(=O)nc-3n(CC)n2)cc1 the results were RGS4 inhibitor -0.1%, rTrxR1 inhibitor -16.3% and TrxR1 substrate 35.5µM*.
For COc1ccc(N(C(=O)Cc2cccs2)C(C(=O)NC2CCCC2)c2ccncc2)cc1OC (stereo unspecified) the results were RGS4 inhibitor -10.2%, rTrxR1 inhibitor 18.6%[57.1 µM], TrxR1 substrate 11.7%[0.0914 µM], Eya2 phos inh -15.8% and IDH1 R132H inh 24.8%.
Screening O=C(OCCF)N1CCN(/[N+]([O-])=N/Oc2ccc([N+](=O)[O-])cc2[N+](=O)[O-])CC1 returned rTrxR1 inhibitor 7.08µM* and TrxR1 substrate 4.6%.
For O=C(/C=C/c1ccco1)N1CCCC(c2ccccc2)C1 (stereo unspecified) the results were RGS4 inhibitor inconclusive, rTrxR1 inhibitor 31.6µM*, TrxR1 substrate 0.2%, Eya2 phos inh -18.9% and IDH1 R132H inh 5.8%.
FC(F)(F)c1ccc(C2Nc3cccc4cccc(c34)N2)cc1 was read as RGS4 inhibitor inconclusive, rTrxR1 inhibitor 28.2µM*, TrxR1 substrate -6.0%, Eya2 phos inh 17.9% and IDH1 R132H inh -1.7%.
`C#CCN1C(=O)C(O)(CC(=O)/C=C/c2ccco2)c2ccccc21` (stereo unspecified) gave RGS4 inhibitor inconclusive, rTrxR1 inhibitor 39.8µM*, TrxR1 substrate -5.2%, Eya2 phos inh 4.0% and IDH1 R132H inh 5.5%.
For CCc1cnc2c(c1SCc1ccccc1C)c(=O)n(C)c(=O)n2C the results were RGS4 inhibitor 16.0%, rTrxR1 inhibitor 24.0%[57.1 µM], TrxR1 substrate -0.6%[57.1 µM] and IDH1 R132H inh -7.1%.
Screening Cc1ccc(C(=O)CC(=O)c2ccccc2C)c(O)c1 returned RGS4 inhibitor -8.5%, rTrxR1 inhibitor -19.2%, TrxR1 substrate 13.5%[57.1 µM], Eya2 phos inh -8.1% and IDH1 R132H inh 3.1%.
`Cc1cc(C(=O)N2CCOCC2)ccc1[N+](=O)[O-]` gave RGS4 inhibitor -0.8%, rTrxR1 inhibitor 7.4%[57.1 µM], TrxR1 substrate 6.0%[57.1 µM], Eya2 phos inh -9.6% and IDH1 R132H inh 13.4%.
Screening COc1ccc(NC(=O)CSc2ccc(-c3ccco3)nn2)cc1OC returned RGS4 inhibitor 6.3%, rTrxR1 inhibitor 35.5µM*, TrxR1 substrate -1.8%, Eya2 phos inh -6.8% and IDH1 R132H inh 1.0%.
Screening COC(=O)CCC/C=C1/SCC(NC(=O)c2ccccc2)C1=O (stereo unspecified) returned RGS4 inhibitor inconclusive, rTrxR1 inhibitor 25.1µM*, TrxR1 substrate 4.4%, Eya2 phos inh -0.5% and IDH1 R132H inh 9.4%.
`COc1ccc(/C(C)=N/OC/C(O)=C(\C#N)c2nc3ccccc3[nH]2)cc1OC` gave RGS4 inhibitor -47.1%, rTrxR1 inhibitor 19.4%[57.1 µM], TrxR1 substrate -0.5%[57.1 µM], Eya2 phos inh 12.5% and IDH1 R132H inh 3.2%.
O=C(CCNc1cccc(Cl)c1)c1ccco1 was read as RGS4 inhibitor 23.7%, rTrxR1 inhibitor inconclusive, TrxR1 substrate 11.8%[57.1 µM], Eya2 phos inh -5.3% and IDH1 R132H inh 1.4%.
Screening Cc1ccc(Cl)cc1NC(=O)C1COc2ccccc2O1 (stereo unspecified) returned RGS4 inhibitor -9.6%, rTrxR1 inhibitor 3.8%[57.1 µM], TrxR1 substrate 4.8%[57.1 µM], Eya2 phos inh -2.2% and IDH1 R132H inh 1.9%.
For CCCN=C1N(CC)C[C@@H]2[C@@H]3C(=O)N(Cc4ccccc4)C(=O)[C@@H]3[C@](C)(C(=O)OC)N12 the results were RGS4 inhibitor -32.9%, rTrxR1 inhibitor 17.4%, TrxR1 substrate 11.6%, Eya2 phos inh 6.5% and IDH1 R132H inh 3.7%[38.3 µM].
